Hit rate of the full screen: of about 5,500 compounds, about 2,000 (36%) were called active. Inconclusive results (about 18%) are left out. No stated cut-off is given here; in the data, active means normalized growth mostly below about 0.91 (no sharp cut-off); inconclusive means no clear call, values can overlap the other calls; inactive means mostly above about 0.92. Some of the results follow.
Assay: chemical genetic growth profiling, strain panel (AID 1159580);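 further: tested at 20 µM; growth read once vehicle control cultures reached saturation at 30 °C; 1 = growth at the plate median or of vehicle wells; lower values mean less growth of the strain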
Conditions: S. cerevisiae deletion strains, growth OD

Measured: normalized growth

Nc1ncnc2c1ncn2C1CCCO1 (stereo not drawn)
inactive: locus YAL013W, strain DEP1, active compounds read low 1.03 | locus YAL040C, strain CLN3, active compounds read low 1.03 | locus YCL061C, strain MRC1 (second series), active compounds read low 0.997 | locus YDR363W, strain ESC2, active compounds read low 1.02 | locus YER002W, strain NOP16, active compounds read low 0.967 | locus YJR075W, strain HOC1, active compounds read low 1.02 | locus YMR307W, strain GAS1, active compounds read low 1 | locus YNL153C, strain GIM3, active compounds read low 0.989 | locus YNL175C, strain NOP13, active compounds read low 0.986 | locus YNL197C, strain WHI3, active compounds read low 0.967 | locus YNL224C, strain SQS1, active compounds read low 1 | locus YOR083W, strain WHI5 (second series), active compounds read low 0.977 | locus YPL055C, strain LGE1, active compounds read low 1.02

Reference: PubChem BioAssay AID1159580 (chemical genetic matrix, 2015)
